# Assay results from PubChem BioAssay AID1159580 (chemical genetic matrix, 2015).
# Values joined by “and” are separate entries in the source; they are usually repeats but may differ in a detail not shown here. Equal values may be shown once. Among all 5,500 compounds or so, about 2,000 (36%) were called active. About 18% were inconclusive and are not listed. The list shows a part of the results. Values without a mark were called inactive. No stated cut-off is given here; in the data, active means normalized growth mostly below about 0.91 (no sharp cut-off); inconclusive means no clear call, values can overlap the other calls; inactive means mostly above about 0.92.
# Assay: chemical genetic growth profiling, strain panel (AID 1159580);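 further: tested at 20 µM; growth read once vehicle control cultures reached saturation at 30 °C; 1 = growth at the plate median or of vehicle wells; lower values mean less growth of the strain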
# Settings: S. cerevisiae deletion strains, growth OD
compound,measurement,setting,value
CS(=O)(=O)OCCCCOS(C)(=O)=O,normalized growth,"locus YAL013W, strain DEP1, hits give low values",0.954
same,normalized growth,"locus YAL021C, strain ccr4, hits give low values",0.999
same,normalized growth,"locus YAL026C, strain drs2, hits give low values",1.02
same,normalized growth,"locus YAL030W, strain snc1, hits give low values",1.03
same,normalized growth,"locus YBL061C, strain skt5, hits give low values",1.01
same,normalized growth,"locus YBR009C, strain hhf1, hits give low values",1.11 [resistant] (active)
same,normalized growth,"locus YBR021W, strain FUR4, hits give low values",1.01
same,normalized growth,"locus YBR023C, strain chs3, hits give low values",1.01
same,normalized growth,"locus YBR171W, strain sec66, hits give low values",1.03
same,normalized growth,"locus YBR229C, strain ROT2, hits give low values",0.994
same,normalized growth,"locus YBR231C, strain swc5, hits give low values",0.993
same,normalized growth,"locus YBR279W, strain paf1, hits give low values",1.01
same,normalized growth,"locus YCL011C, strain gbp2, hits give low values",1.04
same,normalized growth,"locus YCL016C, strain dcc1, hits give low values",1.05
same,normalized growth,"locus YCL029C, strain bik1, hits give low values",0.956
same,normalized growth,"locus YCL069W, strain vba3, hits give low values",1.03
same,normalized growth,"locus YCR088W, strain abp1, hits give low values",1.02
same,normalized growth,"locus YDL005C, strain med2, hits give low values",1.01
same,normalized growth,"locus YDL035C, strain GPR1, hits give low values",1.02
same,normalized growth,"locus YDL040C, strain nat1, hits give low values",1
same,normalized growth,"locus YDL074C, strain BRE1, hits give low values",0.901
same,normalized growth,"locus YDL101C, strain DUN1, hits give low values",0.948
same,normalized growth,"locus YDL185W, strain tfp1, hits give low values",0.918
same,normalized growth,"locus YDL192W, strain arf1, hits give low values",0.942
same,normalized growth,"locus YDR001C, strain nth1, hits give low values",1.01
same,normalized growth,"locus YDR069C, strain doa4, hits give low values",1.02
same,normalized growth,"locus YDR101C, strain arx1, hits give low values",0.961
same,normalized growth,"locus YDR137W, strain rgp1, hits give low values",1.03
same,normalized growth,"locus YDR159W, strain sac3, hits give low values",0.996
same,normalized growth,"locus YDR162C, strain NBP2, hits give low values",0.961
same,normalized growth,"locus YDR195W, strain ref2",0.973
same,normalized growth,"locus YDR297W, strain sur2, hits give low values",1.05
same,normalized growth,"locus YDR318W, strain mcm21, hits give low values",0.962
same,normalized growth,"locus YDR334W, strain swr1, hits give low values",1.01
same,normalized growth,"locus YDR335W, strain msn5, hits give low values",1.04
same,normalized growth,"locus YDR388W, hits give low values",0.963
same,normalized growth,"locus YDR392W, strain spt3, hits give low values",1.04
same,normalized growth,"locus YDR502C, strain sam2, hits give low values",0.973
same,normalized growth,"locus YEL003W, strain gim4, hits give low values",1.03
same,normalized growth,"locus YEL037C, strain rad23, hits give low values",1.02
same,normalized growth,"locus YEL061C, strain CIN8 (second series), hits give low values",1.01
same,normalized growth,"locus YEL061C, strain CIN8, hits give low values",0.979
same,normalized growth,"locus YER015W, strain faa2, hits give low values",0.998
same,normalized growth,"locus YER016W, strain bim1, hits give low values",1.03
same,normalized growth,"locus YER110C, hits give low values",0.93
same,normalized growth,"locus YER111C, strain swi4, hits give low values",1.02
same,normalized growth,"locus YER155C, strain BEM2 (second series), hits give low values",1.02
same,normalized growth,"locus YER155C, strain BEM2, hits give low values",1
same,normalized growth,"locus YER167W, strain BCK2, hits give low values",1.01
same,normalized growth,"locus YFR010W, strain ubp6, hits give low values",0.996
same,normalized growth,"locus YGL078C, strain dbp3, hits give low values",0.987
same,normalized growth,"locus YGL086W, strain mad1, hits give low values",0.954
same,normalized growth,"locus YGL167C, strain pmr1, hits give low values",1.05
same,normalized growth,"locus YGL173C, strain kem1, hits give low values",1.01
same,normalized growth,"locus YGL227W, strain vid30, hits give low values",1.02
same,normalized growth,"locus YGL240W, strain doc1, hits give low values",1.05
same,normalized growth,"locus YGL248W, strain PDE1, hits give low values",0.95
same,normalized growth,"locus YGL253W, strain hxk2, hits give low values",1.03
same,normalized growth,"locus YGR078C, strain PAC10, hits give low values",0.935
same,normalized growth,"locus YGR135W, strain pre9, hits give low values",0.934
same,normalized growth,"locus YGR252W, strain gcn5, hits give low values",0.861
same,normalized growth,"locus YHR013C, strain ard1, hits give low values",1.09
same,normalized growth,"locus YHR027C, strain rpn1, hits give low values",1
same,normalized growth,"locus YHR030C, strain SLT2, hits give low values",0.979 and 1
same,normalized growth,"locus YHR079C, strain IRE1 (second series), hits give low values",0.952
same,normalized growth,"locus YHR079C, strain IRE1, hits give low values",0.994
same,normalized growth,"locus YHR094C, strain hxt1, hits give low values",0.981
same,normalized growth,"locus YHR129C, strain ARP1, hits give low values",0.969
same,normalized growth,"locus YHR142W, strain chs7, hits give low values",1.07
same,normalized growth,"locus YHR200W, strain rpn10, hits give low values",0.948
same,normalized growth,"locus YIL066C, strain RNR3, hits give low values",1
same,normalized growth,"locus YIL073C, strain SPO22, hits give low values",0.907
same,normalized growth,"locus YIL125W, strain kgd1, hits give low values",0.981
same,normalized growth,"locus YIR030C, strain dcg1, hits give low values",0.962
same,normalized growth,"locus YJL092W, strain hpr5, hits give low values",1.03
same,normalized growth,"locus YJL095W, strain BCK1 (second series), hits give low values",1.05
same,normalized growth,"locus YJL095W, strain BCK1, hits give low values",0.833 and 0.987
same,normalized growth,"locus YJL115W, strain asf1, hits give low values",1.01
same,normalized growth,"locus YJL129C, strain trk1, hits give low values",0.999
same,normalized growth,"locus YJL134W, strain LCB3, hits give low values",0.986
same,normalized growth,"locus YJL154C, strain vps35, hits give low values",1.02
same,normalized growth,"locus YJL164C, strain tpk1, hits give low values",1.09 [resistant] (active)
same,normalized growth,"locus YJL166W, strain qcr8, hits give low values",1.01
same,normalized growth,"locus YJL168C, strain set2, hits give low values",0.955
same,normalized growth,"locus YJL187C, strain SWE1 (second series), hits give low values",0.933
same,normalized growth,"locus YJL187C, strain SWE1, hits give low values",1.03
same,normalized growth,"locus YJR043C, strain POL32, hits give low values",1.01
same,normalized growth,"locus YJR066W, strain TOR1, hits give low values",0.985
same,normalized growth,"locus YKL009W, strain mrt4, hits give low values",0.967
same,normalized growth,"locus YKL068W, hits give low values",0.99
same,normalized growth,"locus YKL085W, strain MDH1 (second series), hits give low values",0.975
same,normalized growth,"locus YKL085W, strain MDH1, hits give low values",0.975
same,normalized growth,"locus YKL160W, strain elf1, hits give low values",1.05
same,normalized growth,"locus YKL190W, strain CNB1, hits give low values",0.977
same,normalized growth,"locus YKR001C, strain vps1, hits give low values",0.89 (active)
same,normalized growth,"locus YKR026C, strain gcn3, hits give low values",1.02
same,normalized growth,"locus YKR091W, strain srl3, hits give low values",1.03
same,normalized growth,"locus YLL001W, strain dnm1, hits give low values",1.03
same,normalized growth,"locus YLL026W, hits give low values",1.03
same,normalized growth,"locus YLL041C, strain sdh2, hits give low values",1.02
same,normalized growth,"locus YLR027C, strain aat2, hits give low values",1.04
same,normalized growth,"locus YLR039C, strain RIC1, hits give low values",0.985
same,normalized growth,"locus YLR058C, strain SHM2, hits give low values",0.969
same,normalized growth,"locus YLR102C, strain apc9, hits give low values",0.972
same,normalized growth,"locus YLR113W, strain HOG1, hits give low values",0.961
same,normalized growth,"locus YLR221C, strain rsa3, hits give low values",1.07
same,normalized growth,"locus YLR258W, strain gsy2, hits give low values",1.07
same,normalized growth,"locus YLR262C, strain YPT6 (second series), hits give low values",1.04
same,normalized growth,"locus YLR262C, strain YPT6, hits give low values",1.02
same,normalized growth,"locus YLR268W, strain sec22, hits give low values",0.95
same,normalized growth,"locus YLR320W, strain mms22, hits give low values",0.999
same,normalized growth,"locus YLR330W, strain CHS5, hits give low values",0.957
same,normalized growth,"locus YLR342W, strain FKS1 (second series), hits give low values",1.08
same,normalized growth,"locus YLR342W, strain FKS1, hits give low values",1.02
same,normalized growth,"locus YLR357W, strain rsc2, hits give low values",1.05
same,normalized growth,"locus YLR370C, strain arc18, hits give low values",1.03
same,normalized growth,"locus YLR371W, strain rom2, hits give low values",0.939
same,normalized growth,"locus YLR384C, strain iki3, hits give low values",1.01
same,normalized growth,"locus YLR418C, strain cdc73, hits give low values",0.872
same,normalized growth,"locus YML016C, strain PPZ1, hits give low values",0.981
same,normalized growth,"locus YML032C, strain rad52, hits give low values",0.97
same,normalized growth,"locus YML120C, strain ndi1, hits give low values",1.03
same,normalized growth,"locus YML124C, strain tub3, hits give low values",0.967
same,normalized growth,"locus YMR058W, strain fet3, hits give low values",1.01
same,normalized growth,"locus YMR078C, strain ctf18, hits give low values",0.942
same,normalized growth,"locus YMR125W, strain sto1, hits give low values",1.03
same,normalized growth,"locus YMR129W, hits give low values",1.02
same,normalized growth,"locus YMR205C, strain PFK2, hits give low values",1.01
same,normalized growth,"locus YMR223W, strain ubp8, hits give low values",0.934
same,normalized growth,"locus YMR231W, strain pep5, hits give low values",1.02
same,normalized growth,"locus YMR307W, strain GAS1, hits give low values",0.984
same,normalized growth,"locus YNL067W, strain RPL9B, hits give low values",0.928
same,normalized growth,"locus YNL071W, strain lat1, hits give low values",1.01
same,normalized growth,"locus YNL128W, strain TEP1, hits give low values",0.909
same,normalized growth,"locus YNL153C, strain GIM3, hits give low values",0.938
same,normalized growth,"locus YNL183C, strain NPR1, hits give low values",0.932
same,normalized growth,"locus YNL209W, strain ssb2, hits give low values",1.01
same,normalized growth,"locus YNL233W, strain BNI4, hits give low values",0.889
same,normalized growth,"locus YNL248C, strain rpa49, hits give low values",1.06
same,normalized growth,"locus YNL250W, strain rad50, hits give low values",0.964
same,normalized growth,"locus YNL271C, strain bni1, hits give low values",0.955
same,normalized growth,"locus YNL298W, strain CLA4, hits give low values",0.979
same,normalized growth,"locus YNL307C, strain MCK1, hits give low values",0.963
same,normalized growth,"locus YNL322C, strain KRE1 (second series), hits give low values",1.04
same,normalized growth,"locus YNR049C, strain mso1, hits give low values",1.02
same,normalized growth,"locus YNR052C, strain pop2, hits give low values",0.908 (active)
same,normalized growth,"locus YOL006C, strain TOP1, hits give low values",0.696
same,normalized growth,"locus YOL012C, strain htz1",0.364
same,normalized growth,"locus YOL147C, strain pex11, hits give low values",0.972
same,normalized growth,"locus YOR001W, strain rrp6, hits give low values",1.03
same,normalized growth,"locus YOR061W, strain CKA2, hits give low values",0.987
same,normalized growth,"locus YOR069W, strain VPS5, hits give low values",0.986
same,normalized growth,"locus YOR070C, strain gyp1, hits give low values",1.01
same,normalized growth,"locus YOR080W, strain dia2, hits give low values",1.05
same,normalized growth,"locus YOR083W, strain WHI5, hits give low values",1.05
same,normalized growth,"locus YOR106W, strain vam3, hits give low values",1.03
same,normalized growth,"locus YOR136W, strain idh2, hits give low values",0.977
same,normalized growth,"locus YOR144C, strain elg1, hits give low values",0.984
same,normalized growth,"locus YOR184W, strain ser1, hits give low values",0.989
same,normalized growth,"locus YOR231W, strain MKK1, hits give low values",1
same,normalized growth,"locus YOR265W, strain rbl2, hits give low values",1.01
same,normalized growth,"locus YOR270C, strain vph1, hits give low values",1.07
same,normalized growth,"locus YOR290C, strain snf2, hits give low values",1.06
same,normalized growth,"locus YOR316C, strain cot1, hits give low values",0.972
same,normalized growth,"locus YPL051W, strain arl3, hits give low values",1.02
same,normalized growth,"locus YPL078C, strain atp4, hits give low values",1.02
same,normalized growth,"locus YPL106C, strain sse1, hits give low values",1.05
same,normalized growth,"locus YPL240C, strain hsp82, hits give low values",1.02
same,normalized growth,"locus YPL256C, strain CLN2, hits give low values",0.99
same,normalized growth,"locus YPR119W, strain clb2, hits give low values",0.951
same,normalized growth,"locus YPR141C, strain kar3, hits give low values",0.957
same,normalized growth,"locus YPR163C, strain tif3, hits give low values",0.962
same,normalized growth,"locus YPR167C, strain met16, hits give low values",0.975
same,normalized growth,"strain wtn01, hits give low values",0.953
